Test results as given in PubChem BioAssay (Tox21).
The source made the active and inactive calls. The call rests on the fitted dose curve; in most records, active means well fitted curve in the direction sought with a large enough effect in the repeat runs; inconclusive means weak or mixed curves; inactive means flat fitted curve, though single readings scatter. Positions of bridges follow the written chain, without caps; N, C: chain ends. Non-standard residues stand in square brackets, D forms with d. Residues, ends and D or L forms follow the SMILES beside them. *: point of attachment. X1 = CC[C@@H](C)[C@@H](N)C1=N[C@H](C(=O)*)CS1; d(aIle) = CC[C@H](C)[C@@H](N)C(=O)O; dOrn = NCCC[C@@H](N)C(=O)O; Orn = NCCC[C@H](N)C(=O)O
On the % scale 0 is the no-effect control and ±100 the full control effect.

Assay: qHTS assay to test for compound auto fluorescence at 535 nm (green) in HepG2 cell free culture (AID 720686)
Details: Cell-free medium, green autofluorescence 485/535 nm; series mostly up to 46 µM; fluorescence, % of fluorescein control: at the top concentration
Description: U.S. Tox21 Program National Center for Advancing Translational Sciences [NCATS] NIH Chemical Genomics Center [NCGC] U.S. Environmental Protection Agency [EPA] National Institutes of Environmental Health Sciences [NIEHS] National Toxicology Program [NTP] U.S. Food and Drug Administration [FDA] Tox21 Assay Overview: Compound auto fluorescence often interferes with screening of the compound library against various biological targets and signaling pathways. Some of these compounds may have fluorophoric properties. Such properties may interfere with the assay outputs resulting in false positives and/or negatives. To decrease such complications and ensure the compound activities are relevant in terms of biological response, the Tox21 10K compound library was screened for auto fluorescence. From the fluorophores used as reporter signals in our screening assays, the auto fluorescence equivalencies of compounds against three fluorophores have been evaluated: Triamterene, Fluorescein and Rose Bengal sodium for blue, green and red fluorescence, respectively. The fluorescence intensities were measured using Excitation/Emission wavelengths at 405/460nm, 485/535nm and 540/590nm for blue, green and red labels, respectively. This assay includes the green fluorescence data.
Tox21 Assay Protocol Summary: 5 uL of culture medium (MEM containing 10% FBS) per well was dispensed into black wall/clear bottom 1536-well plates using a Multidrop Combi Dispenser (ThermoFisher Scientific, Waltham, MA). After 23 nL compound or DMSO vehicle was transferred into assay plate by a pintool work station (Kalypsys, San Diego, CA), fluorescence intensities in the assay plates were measured by an Envision (PerkinElmer, Shelton, CT) plate reader using three labels for measuring blue, green and red fluorescence at […] 460, 535 and 590nm respectively.
In the case of C=N[C@@H](C(=O)N[C@@H]1C(=O)N2[C@@H]1SC(C)(C)[C@@H]2C(=O)O)c1ccccc1, the “fluorescence, % of fluorescein control” value is reported as 0.122% (inactive).
In the case of CC[C@@H](C)[C@@H](N)C1=N[C@H](C(=O)N[C@@H](CC(C)C)C(=O)N[C@@H](CCC(=O)O)C(=O)N[C@@H](C(=O)N[C@@H]2CCCCNC(=O)[C@@H](CC(N)=O)NC(=O)[C@@H](CC(=O)O)NC(=O)[C@@H](Cc3cnc[nH]3)NC(=O)[C@@H](Cc3ccccc3)NC(=O)[C@@H]([C@H](C)CC)NC(=O)[C@@H](CCCN)NC2=O)[C@@H](C)CC)CS1 (X1-LE[d(aIle)][dK][dOrn][dI][dF][dH][dD][dN]; lactam 4-C), the Potency is reported as “inactive”.
In the case of N[C@H](CO)C(=O)O, the “fluorescence, % of fluorescein control” value is reported as -0.0112% (inactive).
In the case of NC(=O)[C@H]1O[C@@H](O)[C@H](O)[C@@H](O)[C@@H]1O, the “fluorescence, % of fluorescein control” value is reported as -0.0024% (inactive).
In the case of C=CCN1C(=O)C(CC(C)C)NC1=S (stereo not given), the Potency is reported as “inactive”.
In the case of Cc1cn([C@H]2C[C@H](O)[C@@H](CO)O2)c(=O)[nH]c1=O, the “fluorescence, % of fluorescein control” value is reported as -0.0162% (inactive).
For C=C1C(CCl)(CCl)C2(Cl)C(Cl)C(Cl)C1(Cl)C2(Cl)Cl (stereo not given), the Potency was “inactive”.
For Cc1c(N)nc([C@H](CC(N)=O)NC[C@H](N)C(N)=O)nc1C(=O)N[C@H](C(=O)N[C@H](C)[C@@H](O)[C@H](C)C(=O)N[C@H](C(=O)NCCc1nc(-c2nc(C(=O)NCCCCN=C(N)N)cs2)cs1)[C@@H](C)O)[C@@H](O[C@@H]1O[C@@H](CO)[C@@H](O)[C@H](O)[C@@H]1O[C@H]1O[C@H](CO)[C@@H](O)[C@H](OC(N)=O)[C@@H]1O)c1cnc[nH]1, the Potency was “inactive”.
For C/C(=C\C(=O)OCCCCCCCCC(=O)O)C[C@@H]1OC[C@H](C[C@@H]2O[C@H]2[C@@H](C)[C@H](C)O)[C@@H](O)[C@H]1O, the “fluorescence, % of fluorescein control” value was -0.0272% (inactive).
With NC(=O)c1cc[n+](CC2=C(C(=O)O)N3C(=O)[C@@H](NC(=O)C(c4ccccc4)S(=O)(=O)[O-])[C@H]3SC2)cc1 (stereo not given in full) the “fluorescence, % of fluorescein control” value was -0.0055% [at 18.6 µM] (inactive).
For N[C@@H](Cc1cnc[nH]1)C(=O)O, the “fluorescence, % of fluorescein control” value was -0.0178% (inactive).
With CCOC(=O)COc1ccc2c(=O)cc(-c3ccccc3)oc2c1 the Potency was “inactive”.
In the case of C=C1[C@@H]2CC[C@@H](C2)C1(C)C, the “fluorescence, % of fluorescein control” value is reported as 0.0349% (inactive).
In the case of CCCCCCCCCCCCCC(=O)OCC(COP(=O)([O-])OCC[N+](C)(C)C)OC(=O)CCCCCCCCCCCCC (stereo not given), the “fluorescence, % of fluorescein control” value is reported as -0.0014% (inactive).
With CC(=O)N[C@@H](C=O)[C@H](O)[C@H](O)[C@@H](O)CO the Potency was “inactive”.
With FC(F)(F)C(F)(F)C(F)(F)C(F)(F)C(F)(F)F the “fluorescence, % of fluorescein control” value was 0.0649% (inactive).
For COc1cc2c(cc1OC)[C@@H](Cc1cc(OC)c(OC)c(OC)c1)[N+](C)(CCCOC(=O)CC/C=C/CCC(=O)OCCC[N+]1(C)CCc3cc(OC)c(OC)cc3[C@H]1Cc1cc(OC)c(OC)c(OC)c1)CC2 (stereo not given in full), the Potency was “inactive”.
For CO/N=C(\C(=O)N[C@@H]1C(=O)N2C(C(=O)O)=C(COC(C)=O)CS[C@H]12)c1csc(N)n1 (stereo in doubt), the “fluorescence, % of fluorescein control” value was 0.0583% (inactive).
In the case of CNCCC=C1c2ccccc2CCc2ccccc21, the “fluorescence, % of fluorescein control” value is reported as -0.0182% (inactive).
For C[C@@H]1C(=O)NC2=Nc3cccc(Cl)c3CN21, the “fluorescence, % of fluorescein control” value was -0.011% (inactive).
In the case of C[C@]12O[C@H](C[C@]1(O)CO)n1c3ccccc3c3c4c(c5c6ccccc6n2c5c31)CNC4=O, the “fluorescence, % of fluorescein control” value is reported as -0.477% (inactive).
With O=C(O)[C@H]1CN(C/C=C/P(=O)(O)O)CCN1 the “fluorescence, % of fluorescein control” value was 0.111% (inactive).
In the case of CC(C)c1ccc2sc3ccccc3c(=O)c2c1, the “fluorescence, % of fluorescein control” value is reported as -0.0144% [at 91.3 µM] (inactive).
For N#Cc1nc(Cl)c(Cl)c(Cl)c1Cl, the “fluorescence, % of fluorescein control” value was -0.0096% [at 91.3 µM] (inactive).
For CCC[C@@H]1C[C@@H](C(=O)N[C@@H]([C@H]2O[C@H](SC)[C@H](OP(=O)(O)O)[C@@H](O)[C@H]2O)[C@H](C)Cl)N(C)C1, the Potency was “inactive”.
In the case of C[C@@H]1O[C@@H]1P(=O)(O)O, the “fluorescence, % of fluorescein control” value is reported as -0.0406% (inactive).
For CCN(CC)CCNC(=O)c1ccc(NS(C)(=O)=O)cc1, the “fluorescence, % of fluorescein control” value was 0.0865% (inactive).
For CO[C@H]1C[C@@H]2CC[C@@H](C)[C@@](O)(O2)C(=O)C(=O)N2CCCC[C@H]2C(=O)O[C@H]([C@H](C)C[C@@H]2CC[C@@H](O)[C@H](OC)C2)CC(=O)[C@H](C)C=C(C)[C@@H](O)[C@@H](OC)C(=O)[C@H](C)C[C@H](C)/C=C/C=CC=C1C, the Potency was “inactive”.
In the case of Cc1cc(N)c2ccccc2[n+]1CCCCCCCCCC[n+]1c(C)cc(N)c2ccccc21, the “fluorescence, % of fluorescein control” value is reported as -0.0088% [at 18.6 µM] (inactive).
For CC(C)c1ncc([N+](=O)[O-])n1C, the “fluorescence, % of fluorescein control” value was 0.0935% (inactive).
With CC(C)C[C@@H]1NC(=O)[C@H](CCCN)NC(=O)[C@H](C(C)C)NC(=O)[C@@H]2CCCN2C(=O)[C@@H](Cc2ccccc2)NC(=O)[C@H](CC(C)C)NC(=O)[C@H](CCCN)NC(=O)[C@H](C(C)C)NC(=O)[C@@H]2CCCN2C(=O)[C@@H](Cc2ccccc2)NC1=O (cyclo(V[Orn]L[dF]PV[Orn]L[dF]P)) the “fluorescence, % of fluorescein control” value was -0.0076% (inactive).
In the case of CCN(CC)C(=O)[C@]1(c2ccccc2)C[C@@H]1CN, the “fluorescence, % of fluorescein control” value is reported as 0.0243% (inactive).
With CC(=O)O[C@H]1C[C@@H]2CC[C@@H]3[C@H](CC[C@@]4(C)[C@H]3C[C@H]([N+]3(C)CCCCC3)[C@@H]4OC(C)=O)[C@@]2(C)C[C@@H]1[N+]1(C)CCCCC1 the “fluorescence, % of fluorescein control” value was -0.0828% (inactive).
In the case of O=C1c2ccccc2CN2C(=O)c3ccccc3CN12, the “fluorescence, % of fluorescein control” value is reported as 0.0421% (inactive).
In the case of O=S(=O)(O)CC(S)CS (stereo not given), the “fluorescence, % of fluorescein control” value is reported as 0.0371% (inactive).
For CC(C)(S)C(=O)N[C@@H](CS)C(=O)O, the Potency was “inactive”.
In the case of CCSCC, the “fluorescence, % of fluorescein control” value is reported as 0.0092% [at 95.7 µM] (inactive).
With CC1(C)S[C@@H]2[C@H](N3C(=O)C(c4ccccc4)NC3(C)C)C(=O)N2[C@H]1C(=O)O (stereo not given in full) the “fluorescence, % of fluorescein control” value was -0.0749% (inactive).
With CC[C@H]1OC(=O)C[C@@H](O)[C@H](C)[C@@H](O[C@@H]2O[C@H](C)[C@@H](O)[C@H](N(C)C)[C@H]2O)[C@@H](CCN2C[C@H](C)C[C@H](C)C2)C[C@@H](C)C(=O)/C=C/C(C)=C/[C@@H]1CO[C@@H]1O[C@H](C)[C@@H](O)[C@@H](OC)[C@H]1OC the “fluorescence, % of fluorescein control” value was 0.0422% (inactive).
In the case of O=C(O)c1cc(O)c2c(c1)[C@H]([C@H]1c3cc(C(=O)O)cc(O)c3C(=O)c3c(O[C@@H]4O[C@H](CO)[C@@H](O)[C@H](O)[C@H]4O)cccc31)c1cccc(O[C@@H]3O[C@H](CO)[C@@H](O)[C@H](O)[C@H]3O)c1C2=O, the “fluorescence, % of fluorescein control” value is reported as -0.0943% (inactive).
